Source: PubChem BioAssay (NCATS)
Records with an inconclusive call do not appear. Unmarked numbers belong to inactive results. Activity calls are given as the source filed them. The call rests on the fitted dose curve; in most records, active means well fitted curve in the direction sought with a large enough effect; inconclusive means small, poorly fitted or top-dose-only effect, or another doubt; inactive means no such curve, though single readings can be large; an effect the other way counts as inactive or inconclusive.

system: NIH3T3; experiment: qHTS assay to identify novel small-molecules to repurpose for Merkel cell carcinoma treatment (AID 1296009); settings: MCC and control cell lines, CellTiter-Glo viability, 72 h; series mostly up to 44.8 µM; further: nearly all actives have a fitted effect of over 60% in size
Method in brief: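 After compound transfer in DMSO, plates were kept 72 hr at 37 degree celsius. Luminescent ATP signal from CellTiter-Glo served as viability measure, normalized against DMSO and no-cell controls.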

Row | SMILES | outcome
1 | CC(C)c1cc(-c2ccc(F)c3ccccc23)nc(N)n1 | inactive
2 | O=C(NCCN1CCC(n2c(=O)[nH]c3ccccc32)CC1)c1cc2cc(F)ccc2[nH]1 | inactive
3 | CCN1CCC[C@@H]1CNC(=O)c1ccc2c(c1)NC(=O)c1cccc(C)c1S2 | inactive

system: C33A; experiment: Primary qHTS to identify gynecologic anti-cancer compounds using libraries of approved drugs and bioactive compounds (AID 1345084); settings: Gynecologic cancer cell panel viability, ATPlite luminescence, 48 h; series mostly up to 57.5 µM; activity change, negative = cytotoxicity: at the top concentration; further: on the % scale 0 is the no-effect control and ±100 the full control effect; nearly all actives have a fitted effect of over 55% in size
Method in brief: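 In this quantitative HTS, cell killing is estimated from loss of ATP-dependent luciferase light. Cells see five compound concentrations over a 48 h exposure.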

Row | SMILES | activity change, negative = cytotoxicity
4 | Cc1ccnn1-c1ccc(C(=O)N2CCN(S(=O)(=O)c3ccc(Cl)c(C(F)(F)F)c3)CC2)cc1 | 6.32%
5 | Fc1ccc(N2CCCCC2)c(NC(=S)c2ccncc2)c1 | -0.556%
6 | O=C(Cc1c(F)cccc1F)Nc1cc(OCc2ccc(Cl)cc2)ccn1 | 8.07%
7 | CCN(c1cc(-c2ccc(CN3CCOCC3)cc2)cc(C(=O)NCc2c(C)cc(C)[nH]c2=O)c1C)C1CCOCC1 | 3.54%
8 | C/C=C(/C)C(=O)O[C@@H]1C[C@@H](OC(=O)CC(C)C)C2(C)C3C(=O)C=C(C)C2C3C1(C)C (stereo not given in full) | -13.8% [at 25.3 µM]
9 | CCOc1cc(C(C)(C)C)ccc1C1=NC(C)(c2ccc(Cl)cc2)C(C)(c2ccc(Cl)cc2)N1C(=O)N1CCN(CCCS(C)(=O)=O)CC1 (stereo not given) | -17.2%
10 | COc1ccc(S(=O)(=O)N2CCC[C@H]2C(=O)Nc2cc(C)cc(C)c2)cc1 | 5.35%
11 | CN(C)C(=O)Nc1cc(-c2ccccc2)ccc1N(C)C | 1.35%
12 | COc1ccc(NC(=O)c2ccc(C(=N)N(C)C)cc2)c(C(=O)Nc2ccc(Cl)cn2)c1 | -2.84%
13 | Nc1nccc(-c2c(-c3ccc(F)cc3)ncn2C2CCCCC2)n1 | -22.2%
14 | CC(C)c1cc(-c2ccc(F)c3ccccc23)nc(N)n1 | 6.72%
15 | CNc1cccc(CCOc2ccc3c(c2)CN(CC(F)(F)F)C(=O)[C@H](CC(=O)O)C3)n1 | -27.3%
